Measurements published in PubChem BioAssay (NCATS).
Inconclusive results are not listed. Active and inactive are the calls of the source. Unless noted, the call rests on the fitted dose curve; in most records, active means well fitted curve in the direction sought with a large enough effect in the repeat runs; inconclusive means weak or mixed curves; inactive means no such curve, though single readings can be large; an effect the other way counts as inactive or inconclusive.

Legend:
[1] = target: Cytochrome P450 2C9 (Homo sapiens) (UniProt P11712); assay: Cytochrome P450 family 2 subfamily C member 9 (CYP2C9) small molecule antagonists: luciferase biochemical (cell-free) qHTS assay (AID 1645842); further: nearly all actives have a fitted effect of over 55% in size; further: potency means the concentration at half of the fitted maximal effect
Sequence of Cytochrome P450 2C9 (Homo sapiens) (P11712 whole entry, looked up): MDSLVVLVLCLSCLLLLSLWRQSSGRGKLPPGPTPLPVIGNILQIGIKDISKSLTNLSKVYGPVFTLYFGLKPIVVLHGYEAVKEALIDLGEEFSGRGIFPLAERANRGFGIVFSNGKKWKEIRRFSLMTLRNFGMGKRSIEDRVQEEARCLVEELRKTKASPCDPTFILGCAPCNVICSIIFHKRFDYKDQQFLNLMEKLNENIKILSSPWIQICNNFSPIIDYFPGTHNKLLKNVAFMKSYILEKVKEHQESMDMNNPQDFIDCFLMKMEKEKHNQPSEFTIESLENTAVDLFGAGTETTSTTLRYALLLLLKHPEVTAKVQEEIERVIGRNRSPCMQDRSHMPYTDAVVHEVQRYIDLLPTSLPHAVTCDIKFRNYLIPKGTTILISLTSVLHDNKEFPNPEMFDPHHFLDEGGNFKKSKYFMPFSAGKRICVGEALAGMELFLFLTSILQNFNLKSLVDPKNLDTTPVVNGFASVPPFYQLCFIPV
In short: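 P450-Glo CYP2C9 system: proluciferin substrate with enzyme in mix containing 0.4% BSA, 10 min at room temperature, then NADPH regeneration solution added and incubated 1 h at 37C. Detection reagent stopped reaction; luminescence read after 20 min as RLU.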

[2] = Stat Signaling Pathway (AID 446; active means well fitted curve in either direction with a large enough effect, not every such curve was filed as active;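 further: ME-180 cervical cancer cells given 40 pM IL-6 alongside compound; SIE-controlled beta-lactamase reporter measured as 460/530 nm FRET emission ratio; on the % scale 0 is the no-effect control and ±100 the full control effect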)
In short: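 Compound effects on IL-6-induced STAT reporter activity were measured in ME-180 cells. After overnight culture, cells were co-treated with 40 pM IL-6 for 5 hrs before beta-lactamase substrate loading at room temperature.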

[3] = target: Glucocorticoid receptor (Homo sapiens) (UniProt P04150); assay: GR-GFP Redistribution (AID 450;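 active means compounds whose dose series gives a full or clear partial fitted curve of increased nuclear translocation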; further: potency means the concentration at half of the fitted maximal effect); settings: U2OS GR-GFP nuclear translocation, laser cytometry, 2 h
Sequence of Glucocorticoid receptor (Homo sapiens) (P04150 whole entry, looked up): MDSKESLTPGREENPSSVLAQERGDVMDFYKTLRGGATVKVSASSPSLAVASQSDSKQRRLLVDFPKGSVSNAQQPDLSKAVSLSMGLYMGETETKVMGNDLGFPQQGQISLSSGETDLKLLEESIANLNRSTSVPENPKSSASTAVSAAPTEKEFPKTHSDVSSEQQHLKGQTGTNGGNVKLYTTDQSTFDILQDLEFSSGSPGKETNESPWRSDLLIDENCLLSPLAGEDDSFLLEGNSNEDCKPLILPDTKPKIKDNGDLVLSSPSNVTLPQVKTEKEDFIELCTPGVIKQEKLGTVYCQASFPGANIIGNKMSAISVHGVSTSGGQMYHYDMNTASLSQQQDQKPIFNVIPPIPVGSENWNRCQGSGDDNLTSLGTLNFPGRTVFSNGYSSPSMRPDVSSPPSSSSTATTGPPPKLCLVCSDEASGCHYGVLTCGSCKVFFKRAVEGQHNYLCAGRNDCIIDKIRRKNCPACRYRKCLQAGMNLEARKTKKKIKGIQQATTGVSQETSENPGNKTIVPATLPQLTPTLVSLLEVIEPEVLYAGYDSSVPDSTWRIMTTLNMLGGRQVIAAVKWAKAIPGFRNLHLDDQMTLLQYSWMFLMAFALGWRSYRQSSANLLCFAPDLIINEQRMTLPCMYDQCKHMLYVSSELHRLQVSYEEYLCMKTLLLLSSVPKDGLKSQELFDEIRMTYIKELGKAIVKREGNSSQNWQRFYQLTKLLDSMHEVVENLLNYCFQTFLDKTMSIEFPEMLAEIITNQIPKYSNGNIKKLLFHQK

[4] = target: Luciferin 4-monooxygenase (Photinus pyralis) (UniProt P08659); assay: Biochemical firefly luciferase enzyme assay for NPC (AID 624030; active means well fitted curve in the direction sought with a large enough effect; an effect the other way counts as inactive or inconclusive;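 further: purified P. pyralis luciferase at 10 nM with luciferin and ATP substrate; series mostly up to about 59 µM; 0% = DMSO and -100% = full luciferase inhibition by PTC124 control; nearly all actives have a fitted effect of over 70% in size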)
Sequence of Luciferin 4-monooxygenase (Photinus pyralis) (P08659 whole entry, looked up): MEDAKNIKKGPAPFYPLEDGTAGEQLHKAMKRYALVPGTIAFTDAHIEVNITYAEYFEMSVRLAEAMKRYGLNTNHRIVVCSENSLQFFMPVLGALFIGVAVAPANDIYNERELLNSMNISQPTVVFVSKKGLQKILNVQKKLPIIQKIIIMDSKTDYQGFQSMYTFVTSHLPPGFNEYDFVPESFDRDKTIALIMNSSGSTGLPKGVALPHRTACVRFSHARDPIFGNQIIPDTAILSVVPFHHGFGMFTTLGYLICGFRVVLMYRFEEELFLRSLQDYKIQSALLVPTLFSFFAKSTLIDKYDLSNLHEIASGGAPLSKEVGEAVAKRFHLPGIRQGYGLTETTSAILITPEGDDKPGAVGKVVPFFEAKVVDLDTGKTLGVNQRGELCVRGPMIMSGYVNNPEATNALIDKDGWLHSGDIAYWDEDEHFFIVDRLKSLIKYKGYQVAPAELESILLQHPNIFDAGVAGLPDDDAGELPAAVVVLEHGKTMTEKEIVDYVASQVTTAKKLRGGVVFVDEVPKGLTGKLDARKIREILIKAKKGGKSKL
In short: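 Direct inhibition of firefly luciferase enzyme (10 nM final, 50 mM Tris Acetate) assessed by luminescence within 5 minutes. Percent activity scaled between DMSO and PTC124 positive control, with concentration-effect curves classified by fit quality and response.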

[5] = target: Cytochrome P450 2D6 (Homo sapiens) (UniProt P10635); assay: Cytochrome P450 family 2 subfamily D member 6 (CYP2D6) small molecule antagonists: luciferase biochemical (cell-free) qHTS assay (AID 1645840); further: nearly all actives have a fitted effect of over 55% in size; further: potency means the concentration at half of the fitted maximal effect
Sequence of Cytochrome P450 2D6 (Homo sapiens) (P10635 whole entry, looked up): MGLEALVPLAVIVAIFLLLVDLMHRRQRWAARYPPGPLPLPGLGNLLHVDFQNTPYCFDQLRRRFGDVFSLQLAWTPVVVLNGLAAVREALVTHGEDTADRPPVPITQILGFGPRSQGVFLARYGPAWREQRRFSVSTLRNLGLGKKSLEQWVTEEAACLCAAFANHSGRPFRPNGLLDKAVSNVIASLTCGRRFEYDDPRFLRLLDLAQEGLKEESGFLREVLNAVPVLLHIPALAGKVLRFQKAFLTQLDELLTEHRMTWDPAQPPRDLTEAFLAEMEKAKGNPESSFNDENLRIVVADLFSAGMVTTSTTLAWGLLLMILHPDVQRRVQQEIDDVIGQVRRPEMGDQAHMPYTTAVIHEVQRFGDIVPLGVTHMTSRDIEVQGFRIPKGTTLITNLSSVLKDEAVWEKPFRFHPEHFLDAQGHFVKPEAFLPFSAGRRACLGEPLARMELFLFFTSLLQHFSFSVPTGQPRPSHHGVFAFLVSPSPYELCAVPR
In short: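 P450-Glo CYP2D6 system: proluciferin substrate converted by enzyme to luciferin, read by luminescence proportional to activity. Enzyme-substrate mix with compound 10 min at room temperature, then NADPH regeneration 1 h before detection reagent.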

[6] = target: Glutathione peroxidase 1 (Homo sapiens) (UniProt P07203); assay: Primary qHTS Assay for Inhibitors of Recombinant Selenoprotein Glutathione Peroxidase 1 (GPX1) (AID 1845191; active means well fitted curve in the direction sought with a large enough effect; an effect the other way counts as inactive or inconclusive; further: nearly all actives have a fitted effect of over 65% in size)
Sequence of Glutathione peroxidase 1 (Homo sapiens) (P07203 whole entry, looked up): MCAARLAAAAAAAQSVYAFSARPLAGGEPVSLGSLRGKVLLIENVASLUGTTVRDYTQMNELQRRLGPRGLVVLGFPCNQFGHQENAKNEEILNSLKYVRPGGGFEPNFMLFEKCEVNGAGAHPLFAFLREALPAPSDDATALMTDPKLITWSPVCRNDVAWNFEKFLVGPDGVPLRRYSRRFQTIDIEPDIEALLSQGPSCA
In short: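 NADPH consumption tracked by fluorescence at 340/450 nm between t=0 and t=15 min, room temperature. Final mix: 10 nM GPX1, 100 nM glutathione reductase, 1 mM GSH, 0.5 mM NADPH, 0.5 mM cumene hydroperoxide, 0.01% BSA; 30 min compound–enzyme preincubation.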

[7] = target: Phospholipid hydroperoxide glutathione peroxidase GPX4 (Homo sapiens) (UniProt P36969); assay: Primary qHTS Assay for Inhibitors of Recombinant Selenoprotein Glutathione Peroxidase 4 (GPX4) (AID 1845192; active means well fitted curve in the direction sought with a large enough effect; an effect the other way counts as inactive or inconclusive; further: series mostly up to about 50 µM; on the % scale 0 is the no-effect control and ±100 the full control effect; nearly all actives have a fitted effect of over 65% in size)
Sequence of Phospholipid hydroperoxide glutathione peroxidase GPX4 (Homo sapiens) (P36969 whole entry, looked up): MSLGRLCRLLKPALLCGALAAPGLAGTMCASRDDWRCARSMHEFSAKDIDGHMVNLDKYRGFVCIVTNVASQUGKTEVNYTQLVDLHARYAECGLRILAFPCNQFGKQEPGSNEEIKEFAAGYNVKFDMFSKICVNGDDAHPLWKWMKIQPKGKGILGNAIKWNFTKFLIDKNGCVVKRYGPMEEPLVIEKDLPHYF
In short: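 NADPH consumption followed by fluorescence at 340/450 nm, t=0 and after 15 min at room temperature. Reaction started with cumene hydroperoxide (0.5 mM final) after 30 min compound–GPX4 preincubation; final 200 nM GPX4, 100 nM GR, 1 mM GSH, 0.5 mM NADPH.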

[8] = qHTS drug screen for cell cycle checkpoint inhibitors in PARPi-resistant BRCA-mutant ovarian cancer cell lines. (AID 1963452; calls by dose curve); settings: PEO1/OlaR viability, CellTiter-Glo luminescence, 96 h, stronger effect = lower value
In short: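 PEO1, PEO4 and PEO1/OlaR ovarian cancer cells, 600 per well, exposed 96 h at 37C to a dilution series. Viability read by CellTiter-Glo luminescence, normalized to DMSO and empty wells; activity summarized as Z-AUC.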

In the case of `Cc1cccc2nc(-c3ccccn3)c(Nc3ccccc3)n12`, the Potency [1] is reported as 1200 nM (active).

For `C[C@@H]1C[C@H]2[C@@H]3C[C@H](F)C4=CC(=O)C=C[C@]4(C)[C@@]3(F)[C@@H](O)C[C@]2(C)[C@@]1(O)C(=O)COC(=O)C(C)(C)C`, the outcome [2] was “inactive”, the Potency [3] was 1.24 nM (active) and the Potency [4] was “inactive”. The Potency [5] was “inactive”, the Potency [1] was 9520 nM (active) and the Potency [6] was “inactive”. The Potency [7] was “inactive”.

For `Cc1cc2c(F)c(Oc3ncnn4cc(OC[C@@H](C)OC(=O)[C@H](C)N)c(C)c34)ccc2[nH]1`, the Potency [5] was 10700 nM (active), the Potency [1] was 2390 nM (active) and the Potency [6] was “inactive”. For the same compound, the Z-AUC [8] was 1.46 (inactive), the Z-AUC ([8]; measured here: PEO1 parental Z-AUC) was 0.526 and the Z-AUC ([8]; measured here: PEO4 Z-AUC) was 0.822.

In the case of `COc1ccc(CNC(=O)c2nc(SCc3ccccc3F)ncc2Cl)cc1`, the Potency [1] is reported as “inactive”.

In the case of `CC(=O)c1ccc(NC(=O)Cn2cc(S(=O)(=O)Cc3ccccc3Cl)c3ccccc32)cc1`, the Potency [1] is reported as 1690 nM (active).

In the case of `CC(=O)C1=C(c2ccc(Cl)c(Cl)c2)N(C(C)=O)n2cnnc2S1`, the Potency [1] is reported as 2390 nM (active).
